In PubChem BioAssay (NCI):
Values joined by “and” are separate entries in the source; they are usually repeats but may differ in a detail not shown here. Equal entries are not always repeated. Compounds without any hit were thinned out: in the full panel of roughly 83,000, 20% have a hit.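 Single-concentration screen, 48 h exposure, 96-well plates. Endpoint: percent growth. Below 10 = active.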 Active and inactive are the calls of the source.

The compounds below were run on SR leukemia (assay: NCI-60 one-dose screen, 48 h (100 = growth as untreated, 0 = no growth, -100 = all killed)). Conditions: 100 µM.
`CCN(Cc1ccccc1)c1ccc(/C=C2\COc3ccccc3C2=O)cc1` was tested, and the growth was 7.93% (active). With `CC(=O)/C=C/c1ccc(OCc2ccc(C(C)(C)C)cc2)cc1` the growth was 29.5% (inactive). In the case of `CC(=O)/C=C/c1ccc(N(CCO)Cc2ccc(C(C)(C)C)cc2)cc1`, the growth was -62.1% (active). With `O=C(/C=C/c1cccc(Oc2ccc(Cl)cc2)c1)c1ccccc1` the growth was -25.1% (active). For `COc1ccc(C(=O)/C=C/c2ccc(OCc3cccc(C(F)(F)F)c3)c(OC)c2)cc1OC`, the growth was 5.42% (active). In the case of `CC(=O)/C=C/c1ccc(OCc2ccc(Cl)cc2)cc1`, the growth was 30% (inactive). `COc1ccc(C(=O)/C=C/c2ccc(OCc3ccc(Cl)cc3)cc2)cc1OC` was tested, and the growth was 43.8% (inactive). With `CC(=O)/C=C/c1ccc(N(C)Cc2ccc(C(C)(C)C)cc2)cc1` the growth was -29.5% (active).

What follows are compounds tested on RPMI-8226 leukemia in the same assay as above. Conditions: 10 µM.
In the case of `CCN(Cc1ccccc1)c1ccc(/C=C2\COc3ccccc3C2=O)cc1`, the growth was 110% (inactive). For `CC(=O)/C=C/c1ccc(OCc2ccc(C(C)(C)C)cc2)cc1`, the growth was 67.6% (inactive). `CC(=O)/C=C/c1ccc(N(CCO)Cc2ccc(C(C)(C)C)cc2)cc1` was tested, and the growth was 84.7% (inactive). With `O=C(/C=C/c1cccc(Oc2ccc(Cl)cc2)c1)c1ccccc1` the growth was 0.961% (active). In the case of `COc1ccc(C(=O)/C=C/c2ccc(OCc3cccc(C(F)(F)F)c3)c(OC)c2)cc1OC`, the growth was 29.7% (inactive). In the case of `CC(=O)/C=C/c1ccc(OCc2ccc(Cl)cc2)cc1`, the growth was 87.9% (inactive). For `COc1ccc(C(=O)/C=C/c2ccc(OCc3ccc(Cl)cc3)cc2)cc1OC`, the growth was 88.5% (inactive). `CC(=O)/C=C/c1ccc(N(C)Cc2ccc(C(C)(C)C)cc2)cc1` was tested, and the growth was 78.2% (inactive).

Same assay, conditions: 10 µM unless noted
In the case of `CCOC(=O)c1ccc(Nc2ncnc3c2cnn3-c2cccc(F)c2)cc1`, the growth was 99.5% (inactive). `O=S(=O)(O)c1ccc(N=Nc2ccc(N=Nc3cccc4ccccc34)c(S(=O)(=O)O)c2)cc1` was tested, and the growth was 108% (inactive). In the case of `CC[C@@H]1NC(=O)[C@H]([C@H](O)[C@H](C)C/C=C/c2ccc(CN3C(=O)C(C)=C(C)C3=O)cc2)N(C)C(=O)[C@H](C(C)C)N(C)C(=O)[C@H](CC(C)C)N(C)C(=O)[C@H](CC(C)C)N(C)C(=O)[C@@H](C)NC(=O)[C@H](C)NC(=O)[C@H](CC(C)C)N(C)C(=O)[C@H](C(C)C)NC(=O)[C@H](CC(C)C)N(C)C(=O)CN(C)C1=O`, the growth was 53.3% (inactive). In the case of `COc1nc(=O)n(C2C=CC(=O)O2)cc1F` (configuration not stated), the growth was 70.1% (inactive). In the case of `COc1ccc(-c2csc(NC(=O)CN3CCN(CCO)CC3)n2)cc1NS(=O)(=O)c1cccc2c(N(C)C)cccc12`, the growth was 36% (inactive). `O=C1/C(=C/c2ccc(-c3cccc(C(F)(F)F)c3)o2)SC(=S)N1CCc1ccc(O)cc1` was tested, and the growth was 68.3% (inactive). For `BrC1=C(Br)C(Br)(Br)C(Br)=C1Br`, the growth was 20.8% (inactive). `OCc1cc(CN2CCCCC2)c(O)c2ncccc12` was tested, and the growth was 71.9% (inactive). With `COc1ccc(C2=C(CN)C(O)NC(=NCC(=O)c3ccc4ccccc4c3)N2)cc1` (configuration not stated) the growth was 119% (inactive). With `N#CSc1c[nH]c2ccc(/C=C/C(=O)/C=C(/C=C/c3ccc4[nH]cc(SC#N)c4c3)OB(F)F)cc12` the growth was -12.2% (active). `CN(C)CCNc1ncc(F)c(-c2cnc3cc(-c4cnn(C)c4)ccn23)n1` was tested, and the growth was 98.3% [0.005 µM] (inactive). In the case of `COc1ccc(Oc2nc(Nc3ccc(N4CCOCC4)cc3)ncc2NC(=O)c2cc(OC)cc(OC)c2)cc1`, the growth was 53.2% (inactive). `COc1ccc2c(c1)oc1c(C)c3c(c(C)c12)C(=O)N(Nc1ccccc1)C3=O` was tested, and the growth was 112% (inactive). `COc1ccc(/C=C2/C(=O)N=C3N2NC(c2ccccc2)=CN3c2ccccc2)cc1` was tested, and the growth was 99.9% (inactive). `O=C1/C(=C/c2ccccc2[N+](=O)[O-])Cc2ccccc21` was tested, and the growth was -5.97% (active) and 3.37% (active). For `COc1ccc2c(c1)CCNC21C(=O)Nc2c(Br)cc(Br)cc21` (configuration not stated), the growth was 106% (inactive). With `O=C(N/N=C/c1ccc(O)cc1O)c1cccc(Nc2ccnc(C(F)(F)F)c2)c1` the growth was 30.8% (inactive). In the case of `O=C(c1cccc(Br)c1)N1CCN(c2ccnc3cc(Cl)ccc23)CC1`, the growth was 70.7% (inactive). In the case of `CCCCCC#CC1OC23CCCCC2C(C#N)(C(=N)O3)C1(C#N)C#N` (configuration not stated), the growth was 93.3% (inactive). In the case of `COc1ccc(-c2c[nH]c(C(=O)O)c2-c2cc(OC)c(OC)c(OC)c2)cc1`, the growth was 36% (inactive). For `NC(N)=NC(N)=NCCCc1ccco1`, the growth was 106% (inactive).
